Measured values taken from PubChem BioAssay (NCATS).
Inconclusive results are not listed. Active and inactive are the calls of the source. Calls come from the whole dose curve; as a rule, active = well fitted cell-killing curve with a large enough effect; inconclusive = small, poorly fitted or top-dose-only effect, or effect the other way; inactive = flat fitted curve, though single readings scatter.

How the values were obtained:
Test in all cases: Primary qHTS to identify gynecologic anti-cancer compounds using libraries of approved drugs and bioactive compounds (AID 1345084); note: nearly all actives have a fitted effect of over 55% in size
C33A = conditions: Gynecologic cancer cell panel viability, ATPlite luminescence, 48 h; series mostly up to 57.5 µM
How it was run: (§1)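 Cells, 1,000 per well, plated 16 h, then exposed 48 h at 37 C to compounds. Viability by ATPlite luminescence after 15 min at room temperature.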

CASKI = conditions: Gynecologic cancer cell panel viability, ATPlite luminescence, 48 h; series mostly up to 57.5 µM
How it was run: as §1

Es-2 = conditions: Gynecologic cancer cell panel viability, ATPlite luminescence, 48 h; series mostly up to 57.5 µM
How it was run: as §1

HeLa = conditions: Gynecologic cancer cell panel viability, ATPlite luminescence, 48 h; series mostly up to 57.5 µM
How it was run: as §1

Hek293T = conditions: Gynecologic cancer cell panel viability, ATPlite luminescence, 48 h, control line for the selectivity index; series mostly up to 57.5 µM
How it was run: as §1

JEG-3 = conditions: Gynecologic cancer cell panel viability, ATPlite luminescence, 48 h; series mostly up to 57.5 µM
How it was run: as §1

OV90 = conditions: Gynecologic cancer cell panel viability, ATPlite luminescence, 48 h; series mostly up to 57.5 µM
How it was run: as §1

PA-1 = conditions: Gynecologic cancer cell panel viability, ATPlite luminescence, 48 h; series mostly up to 57.5 µM
How it was run: as §1

SKOV3 = conditions: Gynecologic cancer cell panel viability, ATPlite luminescence, 48 h; series mostly up to 57.5 µM
How it was run: as §1

Tov-21-G = conditions: Gynecologic cancer cell panel viability, ATPlite luminescence, 48 h; series mostly up to 57.5 µM
How it was run: as §1

Tov112D = conditions: Gynecologic cancer cell panel viability, ATPlite luminescence, 48 h; series mostly up to 57.5 µM
How it was run: as §1
% is set by controls: 0 for no effect and ±100 for the full control effect.

COC(=O)c1c(C)cc(OC(=O)c2c(C)cc(OC)cc2OC)cc1O[C@@H]1O[C@H](CO)[C@@H](O)[C@H](O)[C@H]1O
inactive: Potency (C33A) | Potency (CASKI) | Potency (Es-2) | Potency (HeLa) | Potency (Hek293T) | Potency (JEG-3) | Potency (OV90) | Potency (PA-1) | Potency (SKOV3) | Potency (Tov-21-G) | Potency (Tov112D)

C[C@@H]1O[C@@H](O[C@H]2[C@H](O)[C@@H](O)[C@H](OC3CCC4(C)C5CCC(C)(C(CO)OC6OC(CO)C(O)C(O)C6O)CC5=CCC4C3(C)C)O[C@@H]2CO)[C@H](O)[C@H](O)[C@H]1O (some centres undefined)
inactive: Potency (C33A) | Potency (CASKI) | Potency (Es-2) | Potency (HeLa) | Potency (Hek293T) | Potency (JEG-3) | Potency (OV90) | Potency (PA-1) | Potency (SKOV3) | Potency (Tov-21-G) | Potency (Tov112D)

CC(C)(F)C[C@@H](N[C@@H](c1ccc(-c2ccc(S(C)(=O)=O)cc2)cc1)C(F)(F)F)C(=O)NC1(C#N)CC1
inactive: Potency (C33A) | Potency (CASKI) | Potency (Es-2) | Potency (HeLa) | Potency (Hek293T) | Potency (JEG-3) | Potency (OV90) | Potency (PA-1) | Potency (SKOV3) | Potency (Tov-21-G) | Potency (Tov112D)

CC/C=C\C/C=C\C/C=C\CCCCCCCC(=O)OCC(O)COC1OC(CO)C(O)C(O)C1O (centres undefined)
inactive: Potency (C33A) | Potency (CASKI) | Potency (Es-2) | Potency (HeLa) | Potency (Hek293T) | Potency (JEG-3) | Potency (OV90) | Potency (PA-1) | Potency (SKOV3) | Potency (Tov-21-G) | Potency (Tov112D)

CC1(C)CCC2(C(=O)OC3OCC(O)C(O)C3O)CCC3(C)C(=CCC4C5(C)CC(O)C(OC6OC(COC7OCC(O)C(O)C7O)C(O)C(O)C6O)C(C)(C)C5CCC43C)C2C1 (centres undefined)
inactive: activity change, negative = cytotoxicity (C33A) 7.41% [at 11.6 µM] | activity change, negative = cytotoxicity (CASKI) 17.9% [at 11.6 µM] | activity change, negative = cytotoxicity (Es-2) 5.97% [at 11.6 µM] | activity change, negative = cytotoxicity (HeLa) 7.08% [at 11.6 µM] | activity change, negative = cytotoxicity (Hek293T) -8.87% [at 11.6 µM] | activity change, negative = cytotoxicity (JEG-3) 11.8% [at 11.6 µM] | activity change, negative = cytotoxicity (OV90) 4.98% [at 11.6 µM] | activity change, negative = cytotoxicity (PA-1) 14.1% [at 11.6 µM] | activity change, negative = cytotoxicity (SKOV3) 12.7% [at 11.6 µM] | activity change, negative = cytotoxicity (Tov-21-G) 8.15% [at 11.6 µM] | activity change, negative = cytotoxicity (Tov112D) 7.12% [at 11.6 µM]

C=C1C(OC(=O)/C(C)=C\C)[C@@]23CCC4[C@@](C)(CCC[C@@]4(C)C(=O)O)C2CC[C@H]1C3OC(C)=O (some centres undefined)
inactive: Potency (C33A) | Potency (CASKI) | Potency (Es-2) | Potency (HeLa) | Potency (Hek293T) | Potency (JEG-3) | Potency (OV90) | Potency (PA-1) | Potency (SKOV3) | Potency (Tov-21-G) | Potency (Tov112D)

C/C=C/C=C/C(=O)N1CC[C@]23c4ccccc4N[C@H]4N(C)c5cccc6c5[C@@]42CCN([C@H]6C2OC2(C)C)[C@H]13 (some centres undefined)
inactive: Potency (C33A) | Potency (CASKI) | Potency (Es-2) | Potency (HeLa) | Potency (Hek293T) | Potency (JEG-3) | Potency (OV90) | Potency (PA-1) | Potency (SKOV3) | Potency (Tov-21-G) | Potency (Tov112D)

COc1c2c(c(C)c3c1C(=O)OC3)OC1(C)CC(O)C34OC(OC)(CC(OC(C)=O)C3(C)C1C2)OC4(C)C (centres undefined)
inactive: Potency (C33A) | Potency (CASKI) | Potency (Es-2) | Potency (HeLa) | Potency (Hek293T) | Potency (JEG-3) | Potency (OV90) | Potency (PA-1) | Potency (SKOV3) | Potency (Tov-21-G) | Potency (Tov112D)

Cc1ccc(-c2c(C(=O)CF)n(CCCO)c3ncnc(N)c23)cc1
inactive: Potency (C33A) | Potency (CASKI) | Potency (Es-2) | Potency (HeLa) | Potency (Hek293T) | Potency (JEG-3) | Potency (OV90) | Potency (PA-1) | Potency (SKOV3) | Potency (Tov-21-G) | Potency (Tov112D)

COc1cc([C@H]2c3cc(O)c(OC)cc3C[C@@H](CO[C@@H]3O[C@H](CO)[C@@H](O)[C@H](O)[C@H]3O)[C@@H]2CO)ccc1O
inactive: Potency (C33A) | Potency (CASKI) | Potency (Es-2) | Potency (HeLa) | Potency (Hek293T) | Potency (JEG-3) | Potency (OV90) | Potency (PA-1) | Potency (SKOV3) | Potency (Tov-21-G) | Potency (Tov112D)

O=C(NCc1ccccn1)Nc1nnc(-c2ccco2)o1
inactive: Potency (C33A) | Potency (CASKI) | Potency (Es-2) | Potency (HeLa) | Potency (Hek293T) | Potency (JEG-3) | Potency (OV90) | Potency (PA-1) | Potency (SKOV3) | Potency (Tov-21-G) | Potency (Tov112D)

CC(=O)N[C@H]1[C@H](O[C@H]2CC[C@@]3(C)C(CC[C@]4(C)C3CC=C3C5CC(C)(C)CC[C@]5(C(=O)O)[C@H](O)C[C@]34C)C2(C)C)O[C@H](CO[C@@H]2OC[C@H](O)[C@H](O)[C@H]2O[C@@H]2OC[C@@H](O)[C@H](O)[C@H]2O)[C@@H](O)[C@@H]1O (some centres undefined)
inactive: activity change, negative = cytotoxicity (C33A) -5.03% [at 11.6 µM] | activity change, negative = cytotoxicity (CASKI) -1.03% [at 11.6 µM] | activity change, negative = cytotoxicity (Es-2) -1.64% [at 11.6 µM] | activity change, negative = cytotoxicity (HeLa) -4.4% [at 11.6 µM] | activity change, negative = cytotoxicity (Hek293T) 3.72% [at 11.6 µM] | activity change, negative = cytotoxicity (JEG-3) 4.23% [at 11.6 µM] | activity change, negative = cytotoxicity (OV90) 9.62% [at 11.6 µM] | activity change, negative = cytotoxicity (PA-1) 3.95% [at 11.6 µM] | activity change, negative = cytotoxicity (SKOV3) 10.7% [at 11.6 µM] | activity change, negative = cytotoxicity (Tov-21-G) -0.0551% [at 11.6 µM] | activity change, negative = cytotoxicity (Tov112D) -18.9% [at 11.6 µM]

CC(C)S(=O)(=O)NC[C@H](C)c1ccc(NC(=O)c2cc(F)cc(F)c2)cc1
inactive: Potency (C33A) | Potency (CASKI) | Potency (Es-2) | Potency (HeLa) | Potency (Hek293T) | Potency (JEG-3) | Potency (OV90) | Potency (PA-1) | Potency (SKOV3) | Potency (Tov-21-G) | Potency (Tov112D)

CN(C)C(=O)NC1CCC(CCN2CCN(c3cccc(Cl)c3Cl)CC2)CC1 (centres undefined)
inactive: activity change, negative = cytotoxicity (C33A) 1.34% [at 11.6 µM] | activity change, negative = cytotoxicity (CASKI) 13.5% [at 11.6 µM] | activity change, negative = cytotoxicity (Es-2) 5.23% [at 11.6 µM] | activity change, negative = cytotoxicity (HeLa) -0.835% [at 11.6 µM] | activity change, negative = cytotoxicity (Hek293T) 12% [at 11.6 µM] | activity change, negative = cytotoxicity (JEG-3) 8.74% [at 11.6 µM] | activity change, negative = cytotoxicity (OV90) 0.264% [at 11.6 µM] | activity change, negative = cytotoxicity (PA-1) 1.34% [at 11.6 µM] | activity change, negative = cytotoxicity (SKOV3) 0.966% [at 11.6 µM] | activity change, negative = cytotoxicity (Tov-21-G) 4.37% [at 11.6 µM] | activity change, negative = cytotoxicity (Tov112D) 2.02% [at 11.6 µM]
